These results are taken from PubChem BioAssay (EPA / NIEHS).

Where “and” joins values, the source holds several entries; their conditions need not be identical. Equal entries are not always repeated. Results filed as inconclusive are left out. Where a structure was tested more than once in an assay, its records may differ in their call. Calls of active or inactive are those of the source. The calls were made as follows: active = hit-call score of the fitted dose curve at least 0.9, where 1 is the maximum; inconclusive = response in the unintended direction; inactive = score below 0.9.

Chain of mouse Peroxisome Proliferator-activated Receptor gamma (PPARg), Pparg (gene 19016) (P37238 whole entry, looked up): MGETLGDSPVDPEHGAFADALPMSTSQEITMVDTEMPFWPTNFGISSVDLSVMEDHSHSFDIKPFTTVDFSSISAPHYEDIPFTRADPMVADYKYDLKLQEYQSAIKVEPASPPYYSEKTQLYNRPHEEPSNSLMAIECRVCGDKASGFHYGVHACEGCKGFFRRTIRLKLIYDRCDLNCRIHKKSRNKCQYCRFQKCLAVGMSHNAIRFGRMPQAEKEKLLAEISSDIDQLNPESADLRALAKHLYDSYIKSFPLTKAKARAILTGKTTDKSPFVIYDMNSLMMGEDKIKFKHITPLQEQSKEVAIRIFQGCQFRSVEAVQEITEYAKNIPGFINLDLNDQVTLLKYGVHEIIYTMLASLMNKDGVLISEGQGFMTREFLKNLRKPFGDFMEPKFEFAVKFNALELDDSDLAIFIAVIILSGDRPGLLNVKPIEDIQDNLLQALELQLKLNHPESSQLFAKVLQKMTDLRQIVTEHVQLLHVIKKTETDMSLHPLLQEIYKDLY

This experiment concerns the target mouse Peroxisome Proliferator-activated Receptor gamma (PPARg), Pparg (gene 19016) (UniProt P37238). The experiment in a line: ATG_mPPARg_XSP2: Attagene TRANS-FACTORIAL Multi-Species (XSP2) HepG2 Assay for mouse Peroxisome Proliferator-activated Receptor gamma (PPARg) (AID 2283830).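 Also: hits are gains in reporter mRNA above DMSO so AC50 marks activation.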 On the procedure:
ATG_XSP2_multi-species_TRANS is a cell-based, multiplexed assay created by modifying the existing Attagene TRANS-FACTORIAL system to include a panel of nuclear receptors from some or all the following species: human (Homo sapiens), mouse (Mus musculus), frog (Xenopus laevis), zebrafish (Danio rerio), chicken (Gallus gallus), and turtle (Chrysemys picta). The […] format uses HepG2, a human liver cell line, with measurements taken at 24 hours after chemical dosing in a 24-well plate. Xsp2 included 3 nM 6-alpha-fluorotestosterone and 1.5 nM norgestrel to stimulate the androgen receptor.ATG_mPPARg_XSP2 is one of 29 assay components measured or calculated from the ATG_XSP2_multi-species_TRANS assay. It is designed to make measurements of mRNA induction, a form of inducible reporter, as detected with fluorescence intensity signals by Reverse transcription polymerase chain reaction (RT-PCR) and Capillary electrophoresis technology.The assay endpoint ATG_mPPARg_XSP2 was analyzed in the positive analysis fitting direction relative to DMSO as the negative control and baseline of activity. Using a type of inducible reporter, measures of mRNA for gain-of-signal activity can be used to understand the reporter gene at the transcription factor-level as they relate to the gene PPARg. Furthermore, this assay endpoint can be referred to as a primary readout, because this assay has produced multiple assay endpoints where this one serves a reporter gene function. To generalize the intended target to other relatable targets, this assay endpoint is annotated to the nuclear receptor intended target family, where the subfamily is non-steroidal.
Human liver HepG2 cells are transiently transfected with multiple reporter transcription units (MRTUs) in 6-well plates using FuGene 6 reagent (Roche; 3 ml FuGene/1 mg DNA). The MRTU constructs are regulated by a cis-regulating element (promoter). […] A major difference between the CIS and TRANS system is that in CIS activities of endogenous TFs are measured, whereas the TRANS assay evaluates changes in activities of exogenous, chimeric NR-Gal4 proteins. […] At the end of 24 hour incubation, total RNA was isolated using TriZol reagent (Invitrogen). The isolated RNA is then reverse-transcribed using oligo(dT) primer and Mo-MLV reverse transcriptase (Invitrogen) with DNAse I (Ambion) treatment for 30 min. The one-tenth of the produced cDNA was amplified by PCR using Taq DNA polymerase (Invitrogen) and two reporter sequence-specific primers. The PCR products were fluorescently labeled by primer extension with 6-arboxyfluorescein (6-FAM) 5'-labeled reporter sequence-specific primer (2 min at 95 C, 20 s at 68 C and 10 min at 72 C) and these products were digested with 5U of HpaI (New England Biolabs) for 2h at 37 C. The fragments were purified using Qiaquick PCR columns (Qiagen), analyzed on an ABI 3130xL genetic analyzer (Applied Biosystems) with peak positions identified by using a set of X-rhodamine (ROX)-labeled MapMarker1000 molecular weight standards (BioVentures). The raw capillary electrophoresis data was processed using Attagraph software (Attagene).
Regarding `CCOP(=S)(OCC)Oc1ccc2c(C)c(Cl)c(=O)oc2c1`, the AC50 (as a rule, the concentration at which the activity in the assay is half-maximal) is 5.43 µM (active).

For `CCc1cccc(C)c1N(C(=O)CCl)C(C)COC` (stereo unspecified), the AC50 was 27.3 µM (active).

As for `CCCOCC(=Nc1ccc(Cl)cc1C(F)(F)F)n1ccnc1`, the AC50 is 1.28 µM (active).

As for `C#CCC1=C(C)C(OC(=O)C2C(C=C(C)C)C2(C)C)CC1=O` (stereo unspecified), the AC50 is 30.2 µM (active).

Regarding `COc1ccc(C(=CC(=O)N2CCOCC2)c2ccc(Cl)cc2)cc1OC`, the AC50 is 29.3 µM (active) and the outcome was inactive.

For `CCOP(=O)(NC(C)C)Oc1ccc(SC)c(C)c1` (stereo unspecified), the AC50 was 31.6 µM (active) and 38.4 µM (active).

Take `Nc1c(Cl)cc([N+](=O)[O-])cc1Cl`: the AC50 was 11.9 µM (active) and 41.8 µM (active).

On to `CCC(CC)Nc1c([N+](=O)[O-])cc(C)c(C)c1[N+](=O)[O-]`, for which the result was inactive.

For `CCC(=O)Nc1ccc(Cl)c(Cl)c1`, the AC50 was 39.7 µM (active) and the call was inactive.
